{"source": "ChEMBL document CHEMBL2218924", "about": "“A broad activity screen in support of a chemogenomic map for kinase signalling research and drug discovery” (Biochem J, 2013)", "key": {"[1]": {"target": "T1, Ephrin type-A receptor 3 (Homo sapiens) (UniProt P29320)", "T1 sequence (whole entry)": "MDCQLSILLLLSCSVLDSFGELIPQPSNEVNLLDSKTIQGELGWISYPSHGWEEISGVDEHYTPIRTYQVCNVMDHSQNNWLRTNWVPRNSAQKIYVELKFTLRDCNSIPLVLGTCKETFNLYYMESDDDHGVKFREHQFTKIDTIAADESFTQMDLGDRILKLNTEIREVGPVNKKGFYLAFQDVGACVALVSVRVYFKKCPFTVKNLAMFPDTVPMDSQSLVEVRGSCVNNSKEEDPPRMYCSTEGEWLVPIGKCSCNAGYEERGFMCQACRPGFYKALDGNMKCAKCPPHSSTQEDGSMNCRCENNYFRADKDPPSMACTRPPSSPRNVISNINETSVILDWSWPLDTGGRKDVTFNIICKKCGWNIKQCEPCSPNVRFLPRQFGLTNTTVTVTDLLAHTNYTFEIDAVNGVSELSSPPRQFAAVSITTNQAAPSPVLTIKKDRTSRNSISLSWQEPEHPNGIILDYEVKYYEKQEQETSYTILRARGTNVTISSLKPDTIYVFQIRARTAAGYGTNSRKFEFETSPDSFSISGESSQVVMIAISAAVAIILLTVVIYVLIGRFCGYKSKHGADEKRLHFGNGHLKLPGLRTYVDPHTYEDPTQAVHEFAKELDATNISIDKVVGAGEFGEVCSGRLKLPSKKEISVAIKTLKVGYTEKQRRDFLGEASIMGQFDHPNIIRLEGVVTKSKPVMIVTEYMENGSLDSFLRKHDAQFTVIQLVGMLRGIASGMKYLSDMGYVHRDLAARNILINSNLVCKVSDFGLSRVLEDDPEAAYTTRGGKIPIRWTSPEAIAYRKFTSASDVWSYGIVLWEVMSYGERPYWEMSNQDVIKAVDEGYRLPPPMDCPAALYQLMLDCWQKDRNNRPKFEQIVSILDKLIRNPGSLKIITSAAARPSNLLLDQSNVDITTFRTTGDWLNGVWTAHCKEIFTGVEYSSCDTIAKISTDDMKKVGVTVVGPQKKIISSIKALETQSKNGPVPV", "details": "at 10 µM"}, "[2]": {"target": "Ephrin type-A receptor 4 (Homo sapiens) (UniProt P54764)", "sequence (P54764 whole entry)": "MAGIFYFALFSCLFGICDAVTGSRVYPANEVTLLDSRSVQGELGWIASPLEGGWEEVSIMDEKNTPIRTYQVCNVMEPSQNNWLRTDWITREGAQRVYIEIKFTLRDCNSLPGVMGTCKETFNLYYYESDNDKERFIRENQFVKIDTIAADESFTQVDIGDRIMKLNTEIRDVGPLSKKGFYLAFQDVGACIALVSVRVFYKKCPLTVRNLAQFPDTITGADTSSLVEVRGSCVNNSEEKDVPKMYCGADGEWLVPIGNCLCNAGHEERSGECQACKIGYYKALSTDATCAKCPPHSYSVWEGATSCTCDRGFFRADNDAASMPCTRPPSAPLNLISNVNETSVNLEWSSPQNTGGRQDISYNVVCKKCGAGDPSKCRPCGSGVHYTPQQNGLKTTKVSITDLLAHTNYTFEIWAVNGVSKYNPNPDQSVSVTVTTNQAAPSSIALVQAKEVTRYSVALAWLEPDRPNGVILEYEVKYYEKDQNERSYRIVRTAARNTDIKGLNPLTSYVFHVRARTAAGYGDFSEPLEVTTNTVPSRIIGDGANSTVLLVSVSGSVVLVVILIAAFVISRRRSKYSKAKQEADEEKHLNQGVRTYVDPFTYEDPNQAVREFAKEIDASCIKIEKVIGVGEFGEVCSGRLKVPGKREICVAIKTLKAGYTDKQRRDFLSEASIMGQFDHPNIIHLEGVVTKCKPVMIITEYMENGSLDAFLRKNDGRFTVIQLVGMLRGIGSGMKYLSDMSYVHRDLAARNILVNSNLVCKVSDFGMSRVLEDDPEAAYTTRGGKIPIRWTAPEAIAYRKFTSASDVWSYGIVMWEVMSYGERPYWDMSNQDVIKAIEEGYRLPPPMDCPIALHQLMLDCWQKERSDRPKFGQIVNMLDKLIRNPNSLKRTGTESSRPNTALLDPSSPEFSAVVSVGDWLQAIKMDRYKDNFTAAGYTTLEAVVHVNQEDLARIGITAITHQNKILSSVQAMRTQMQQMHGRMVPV", "details": "at 10 µM"}, "[3]": {"target": "Ephrin type-A receptor 5 (Homo sapiens) (UniProt P54756)", "sequence (P54756 whole entry)": "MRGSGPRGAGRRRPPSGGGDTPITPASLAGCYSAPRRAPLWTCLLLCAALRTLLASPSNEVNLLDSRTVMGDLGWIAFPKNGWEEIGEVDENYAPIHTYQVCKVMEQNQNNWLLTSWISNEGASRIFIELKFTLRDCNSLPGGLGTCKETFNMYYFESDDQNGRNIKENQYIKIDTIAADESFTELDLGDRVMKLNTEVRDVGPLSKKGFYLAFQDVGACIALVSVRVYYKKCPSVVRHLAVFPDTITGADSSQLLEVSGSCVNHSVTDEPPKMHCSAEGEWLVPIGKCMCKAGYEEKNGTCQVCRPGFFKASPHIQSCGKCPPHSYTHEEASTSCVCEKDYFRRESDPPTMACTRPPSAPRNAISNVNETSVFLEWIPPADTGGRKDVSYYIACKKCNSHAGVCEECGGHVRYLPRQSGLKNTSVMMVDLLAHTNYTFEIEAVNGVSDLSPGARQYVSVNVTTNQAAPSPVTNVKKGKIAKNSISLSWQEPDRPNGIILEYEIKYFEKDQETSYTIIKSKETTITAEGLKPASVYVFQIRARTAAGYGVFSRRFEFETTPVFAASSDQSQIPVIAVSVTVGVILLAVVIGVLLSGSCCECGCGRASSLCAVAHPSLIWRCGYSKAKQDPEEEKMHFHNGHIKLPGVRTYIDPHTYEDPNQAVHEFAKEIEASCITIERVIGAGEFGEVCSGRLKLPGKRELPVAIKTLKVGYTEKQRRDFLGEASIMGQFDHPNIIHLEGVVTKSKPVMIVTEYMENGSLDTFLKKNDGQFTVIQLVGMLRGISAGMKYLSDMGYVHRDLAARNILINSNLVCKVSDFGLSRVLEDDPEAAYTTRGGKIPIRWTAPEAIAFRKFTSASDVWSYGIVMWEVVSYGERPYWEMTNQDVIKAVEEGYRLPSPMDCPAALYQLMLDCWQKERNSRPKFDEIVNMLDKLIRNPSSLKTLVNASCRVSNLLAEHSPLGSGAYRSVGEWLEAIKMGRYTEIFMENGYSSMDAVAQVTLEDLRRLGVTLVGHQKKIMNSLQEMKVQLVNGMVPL", "details": "at 10 µM"}, "[4]": {"target": "Ephrin type-A receptor 7 (Homo sapiens) (UniProt Q15375)", "sequence (Q15375 28-998 limits assumed)": "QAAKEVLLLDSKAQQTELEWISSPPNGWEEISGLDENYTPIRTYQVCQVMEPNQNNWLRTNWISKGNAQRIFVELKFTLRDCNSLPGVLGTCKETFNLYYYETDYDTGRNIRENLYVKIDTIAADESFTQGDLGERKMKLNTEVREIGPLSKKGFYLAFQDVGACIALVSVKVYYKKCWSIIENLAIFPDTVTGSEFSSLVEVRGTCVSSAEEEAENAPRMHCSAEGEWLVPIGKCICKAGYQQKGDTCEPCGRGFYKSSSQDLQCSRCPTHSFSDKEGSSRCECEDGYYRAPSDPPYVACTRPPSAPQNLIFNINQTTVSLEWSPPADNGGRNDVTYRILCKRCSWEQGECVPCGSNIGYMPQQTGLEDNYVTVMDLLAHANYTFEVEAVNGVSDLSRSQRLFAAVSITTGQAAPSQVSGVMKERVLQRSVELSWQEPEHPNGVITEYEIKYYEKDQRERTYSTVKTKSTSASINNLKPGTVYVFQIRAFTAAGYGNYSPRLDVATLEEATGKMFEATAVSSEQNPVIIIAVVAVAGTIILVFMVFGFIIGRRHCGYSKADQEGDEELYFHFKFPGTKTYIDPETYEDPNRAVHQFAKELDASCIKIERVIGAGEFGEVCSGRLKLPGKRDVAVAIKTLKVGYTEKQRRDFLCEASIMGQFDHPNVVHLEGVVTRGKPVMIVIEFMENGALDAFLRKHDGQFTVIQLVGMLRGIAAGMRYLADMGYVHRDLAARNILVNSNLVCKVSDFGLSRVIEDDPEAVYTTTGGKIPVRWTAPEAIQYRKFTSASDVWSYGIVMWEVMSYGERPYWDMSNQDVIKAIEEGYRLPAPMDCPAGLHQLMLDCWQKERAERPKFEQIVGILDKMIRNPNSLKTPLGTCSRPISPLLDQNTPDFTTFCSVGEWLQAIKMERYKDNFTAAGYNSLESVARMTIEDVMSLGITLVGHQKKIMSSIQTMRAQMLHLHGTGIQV", "details": "at 1 µM"}, "[5]": {"target": "Ephrin type-A receptor 7 (Homo sapiens) (UniProt Q15375)", "details": "at 10 µM"}, "[6]": {"target": "T2, Ephrin type-A receptor 8 (Homo sapiens) (UniProt P29322)", "T2 sequence (whole entry)": "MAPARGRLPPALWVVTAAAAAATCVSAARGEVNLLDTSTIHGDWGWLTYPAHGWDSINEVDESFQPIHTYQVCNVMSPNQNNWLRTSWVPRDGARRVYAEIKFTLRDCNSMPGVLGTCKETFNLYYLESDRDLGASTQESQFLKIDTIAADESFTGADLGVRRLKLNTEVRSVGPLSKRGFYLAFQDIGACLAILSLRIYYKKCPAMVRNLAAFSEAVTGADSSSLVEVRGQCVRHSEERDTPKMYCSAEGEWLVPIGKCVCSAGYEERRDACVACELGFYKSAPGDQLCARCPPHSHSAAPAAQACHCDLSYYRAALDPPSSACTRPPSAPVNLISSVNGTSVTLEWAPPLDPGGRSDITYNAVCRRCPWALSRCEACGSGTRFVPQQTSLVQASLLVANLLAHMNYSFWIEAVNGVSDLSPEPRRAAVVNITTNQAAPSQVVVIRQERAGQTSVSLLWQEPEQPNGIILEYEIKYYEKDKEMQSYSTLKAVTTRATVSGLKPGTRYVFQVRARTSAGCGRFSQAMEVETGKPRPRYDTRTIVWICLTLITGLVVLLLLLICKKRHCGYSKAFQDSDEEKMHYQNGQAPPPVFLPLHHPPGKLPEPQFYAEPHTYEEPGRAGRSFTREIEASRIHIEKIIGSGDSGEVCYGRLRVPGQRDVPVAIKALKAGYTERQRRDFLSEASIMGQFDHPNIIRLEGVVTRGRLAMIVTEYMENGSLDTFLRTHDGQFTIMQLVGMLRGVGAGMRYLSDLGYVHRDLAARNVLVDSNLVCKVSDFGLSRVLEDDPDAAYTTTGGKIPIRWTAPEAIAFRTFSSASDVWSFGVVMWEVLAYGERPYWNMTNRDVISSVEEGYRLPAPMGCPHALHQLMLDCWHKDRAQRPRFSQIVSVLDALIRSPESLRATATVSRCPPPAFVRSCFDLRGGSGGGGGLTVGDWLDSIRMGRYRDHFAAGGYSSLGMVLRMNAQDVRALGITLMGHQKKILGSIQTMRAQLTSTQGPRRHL", "details": "at 1 µM"}, "[7]": {"target": "T2, Ephrin type-A receptor 8 (Homo sapiens)", "details": "at 10 µM"}, "[8]": {"target": "T3, Ephrin type-B receptor 4 (Homo sapiens) (UniProt P54760)", "T3 sequence (whole entry)": "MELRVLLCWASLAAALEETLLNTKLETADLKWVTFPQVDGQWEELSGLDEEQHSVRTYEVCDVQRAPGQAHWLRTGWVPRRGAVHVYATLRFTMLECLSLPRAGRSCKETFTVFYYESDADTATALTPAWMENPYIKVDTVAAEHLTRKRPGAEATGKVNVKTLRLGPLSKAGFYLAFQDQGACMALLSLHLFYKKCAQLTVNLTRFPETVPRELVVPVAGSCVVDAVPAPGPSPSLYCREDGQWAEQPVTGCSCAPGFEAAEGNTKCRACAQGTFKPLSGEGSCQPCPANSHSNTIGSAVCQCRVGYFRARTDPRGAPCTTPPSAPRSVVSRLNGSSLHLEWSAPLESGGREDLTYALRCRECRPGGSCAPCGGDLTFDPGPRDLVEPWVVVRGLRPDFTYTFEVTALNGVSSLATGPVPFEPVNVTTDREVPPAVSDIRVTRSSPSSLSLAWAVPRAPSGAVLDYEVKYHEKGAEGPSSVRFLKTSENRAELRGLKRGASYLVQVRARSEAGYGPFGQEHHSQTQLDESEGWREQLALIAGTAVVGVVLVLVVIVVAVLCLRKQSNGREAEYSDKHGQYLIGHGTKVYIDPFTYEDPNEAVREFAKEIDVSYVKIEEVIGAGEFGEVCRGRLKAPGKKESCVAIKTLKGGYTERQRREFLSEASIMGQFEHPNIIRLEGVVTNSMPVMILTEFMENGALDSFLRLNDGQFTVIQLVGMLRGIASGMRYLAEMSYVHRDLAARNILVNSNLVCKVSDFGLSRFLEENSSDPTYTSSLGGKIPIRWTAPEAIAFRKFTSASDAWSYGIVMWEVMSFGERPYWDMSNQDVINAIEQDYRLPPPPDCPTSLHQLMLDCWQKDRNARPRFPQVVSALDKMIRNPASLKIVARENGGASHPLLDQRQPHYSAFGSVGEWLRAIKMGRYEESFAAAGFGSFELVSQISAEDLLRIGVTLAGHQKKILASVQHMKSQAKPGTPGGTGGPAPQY", "details": "at 1 µM"}, "[9]": {"target": "T3, Ephrin type-B receptor 4 (Homo sapiens)", "details": "at 10 µM"}, "[10]": {"target": "Focal adhesion kinase 1 (Homo sapiens) (UniProt Q05397)", "sequence (Q05397 2-1052 limits assumed)": "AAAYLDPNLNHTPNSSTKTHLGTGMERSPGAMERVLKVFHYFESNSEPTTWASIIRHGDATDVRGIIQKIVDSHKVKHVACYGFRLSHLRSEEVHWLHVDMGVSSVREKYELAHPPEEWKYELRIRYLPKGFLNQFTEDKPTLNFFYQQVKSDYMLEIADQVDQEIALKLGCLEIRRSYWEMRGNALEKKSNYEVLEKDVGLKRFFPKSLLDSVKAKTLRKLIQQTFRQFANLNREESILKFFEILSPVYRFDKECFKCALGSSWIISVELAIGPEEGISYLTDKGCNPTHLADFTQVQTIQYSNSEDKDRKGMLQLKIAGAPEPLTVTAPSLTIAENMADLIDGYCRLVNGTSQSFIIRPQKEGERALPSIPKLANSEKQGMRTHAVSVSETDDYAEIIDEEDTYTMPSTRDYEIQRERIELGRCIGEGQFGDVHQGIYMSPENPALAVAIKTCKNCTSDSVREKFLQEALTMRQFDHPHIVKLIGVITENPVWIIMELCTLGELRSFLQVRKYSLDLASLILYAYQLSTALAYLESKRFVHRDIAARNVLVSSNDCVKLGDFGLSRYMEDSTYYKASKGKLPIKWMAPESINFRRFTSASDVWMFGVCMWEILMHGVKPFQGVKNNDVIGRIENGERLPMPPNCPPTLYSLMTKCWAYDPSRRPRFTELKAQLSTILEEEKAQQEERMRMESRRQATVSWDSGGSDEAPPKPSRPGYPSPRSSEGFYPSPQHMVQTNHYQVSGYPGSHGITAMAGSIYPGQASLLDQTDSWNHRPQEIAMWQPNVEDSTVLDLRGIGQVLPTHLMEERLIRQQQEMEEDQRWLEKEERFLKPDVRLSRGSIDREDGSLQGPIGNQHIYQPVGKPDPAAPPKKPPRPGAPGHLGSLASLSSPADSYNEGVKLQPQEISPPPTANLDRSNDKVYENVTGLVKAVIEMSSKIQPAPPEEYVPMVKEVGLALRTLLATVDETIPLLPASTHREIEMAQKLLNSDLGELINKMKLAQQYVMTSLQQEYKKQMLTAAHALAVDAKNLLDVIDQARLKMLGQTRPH", "details": "at 1 µM"}}}
{"smiles": "Nc1ncnc2c1cnn2-c1ccccc1", "values": [{"measurement": "residual activity", "setting": "[1]", "value": 84, "unit": "%"}, {"measurement": "residual activity", "setting": "[2]", "value": 97, "unit": "%"}, {"measurement": "residual activity", "setting": "[3]", "value": 88, "unit": "%"}, {"measurement": "residual activity", "setting": "[4]", "value": 102, "unit": "%"}, {"measurement": "residual activity", "setting": "[5]", "value": 97, "unit": "%"}, {"measurement": "residual activity", "setting": "[6]", "value": 100, "unit": "%"}, {"measurement": "residual activity", "setting": "[7]", "value": 95, "unit": "%"}, {"measurement": "residual activity", "setting": "[8]", "value": 95, "unit": "%"}, {"measurement": "residual activity", "setting": "[9]", "value": 102, "unit": "%"}, {"measurement": "residual activity", "setting": "[10]", "value": 137, "unit": "%"}]}
